# Rows were chosen to be rich in hits. Some 0.13% of all compounds tested hit in one or more screens of this group.
# aGal spleen mod: qHTS Assay for Inhibitors and Activators of Human alpha-Galactosidase From Spleen Homogenate; human spleen homogenate, 4MU-alpha-Gal fluorescence, 40 min; AID 2107, 2009; hit rate 0.008% among 240,000; Potency, µM (series often up to 80 µM), for inactives: top-dose activity change, negative = inhibition, most hits filed as inhibitors;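 also: potency is read from the fitted curve at half-maximal effect; 0% = enzyme with vehicle and -100% = no enzyme basal signal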
#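 Spleen homogenate 1 ug + cpd (titration) + 4-MU-alpha-D-galactopyranoside 1 mM; 37C 40 min; 50 mM citrate/phosphate pH 5.0, 0.01% Tween-20; stop pH 10; fluorescence 365/440; AC50 via Hill.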
# GLA inh pH 4.5: qHTS Assay for Inhibitors of Human alpha-Galactosidase at pH 4.5 | activity change, negative = inhibition, % at 105 µM | 230,000 tested, under 10 active | AID 1467, 2008 | purified enzyme, 4-MU-alpha-Gal fluorescence, pH 4.5 | Alpha-galactosidase A (Homo sapiens), P06280;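 also: 0% = full activity with enzyme and -100% = basal without enzyme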
# Target sequence (P06280 whole entry, looked up): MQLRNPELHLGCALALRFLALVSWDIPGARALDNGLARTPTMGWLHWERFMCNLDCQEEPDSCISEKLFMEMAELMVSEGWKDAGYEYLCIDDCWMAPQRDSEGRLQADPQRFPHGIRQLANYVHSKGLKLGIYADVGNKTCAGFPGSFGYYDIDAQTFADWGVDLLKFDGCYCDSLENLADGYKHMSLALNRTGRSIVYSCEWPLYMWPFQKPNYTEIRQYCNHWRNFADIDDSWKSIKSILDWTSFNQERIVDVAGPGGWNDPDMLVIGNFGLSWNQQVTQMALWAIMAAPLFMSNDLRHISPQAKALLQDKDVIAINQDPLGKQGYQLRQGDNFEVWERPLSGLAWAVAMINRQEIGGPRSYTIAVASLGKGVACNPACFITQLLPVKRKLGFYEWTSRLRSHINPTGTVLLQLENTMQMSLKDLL
# IL-2 act: qHTS of IL-2 Activators; IL-2 activation reporter assay, cell-based qHTS; stimulated with anti-CD3/CD4/CD28 beads; in transgenic mouse T cells; activation, % (series mostly up to about 46 µM); hit rate 0.065% among 360,000; AID 652025, 2013; in the data active = activation above about 50%; inconclusive = mostly about 30% to 49%; also: 0% is about no effect
#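 Unstimulated transgenic mouse T cells preincubated 60 min with compound, then stimulated with anti-CD3/anti-CD4-coated beads plus anti-CD28 for 18 h at 37 degrees C. IL-2 response read as EGFP and DsRed fluorescence by plate cytometry.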
# a7 integrin act: qHTS for Activators of Integrin-Mediated Alleviation for Muscular Dystrophy | alpha7betagal myoblasts, beta-gal FDG fluorescence, 48 h | Potency, µM (highest dose often 38.3 µM), for inactives: top-dose activation, most hits filed as activators | hit rate 0.064% among 350,000 | AID 624291, 2012;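 also: potency is read from the fitted curve at half-maximal effect; 100% = response of the positive control SU9516; nearly all actives have a fitted effect of over 60% in size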
#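 Alpha7betagal+/- myoblasts (passage 13) were plated 16-24 hr, then exposed to compounds (1:260 dilution of DMSO stock) for 48 hours at 37C. After MPER lysis, β-galactosidase reporter activity was read as FDG fluorescence (ex 480/em 540) after 30 minutes.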
# Starred values were filed as active, the others as inactive; ? = inconclusive; nt = no result given; [ ] = another dose, or the depositor's remark. Unless noted, calls follow the shape of the dose curve; as a rule, active = well fitted curve in the direction sought with a large enough effect; inconclusive = small, poorly fitted or top-dose-only effect, or another doubt; inactive = no such curve, though single readings can be large; an effect the other way counts as inactive or inconclusive.
SMILES,aGal spleen mod,GLA inh pH 4.5,IL-2 act,a7 integrin act
Cc1ccc(Cn2nc3c4cc(F)ccc4n(Cc4ccc(F)cc4)cc-3c2=O)cc1,nt,nt,1,6%
CCOCC,4%,nt,nt,nt
C/C(CC(=O)Nc1ccc(Cl)c(C(F)(F)F)c1)=N\NC(=O)c1cnccn1,nt,nt,0,4.5µM*
COc1cc2c3nnc(-c4ccccc4)c-3cn(Cc3ccc(F)cc3)c2cc1OC,0%,-10,12,-52%
COc1ccccc1N=Cc1c(C)c(C#N)c2[nH]c3ccccc3n2c1=O,0%,1,126*,20%
COc1cc(/C=C2/SC(=S)N(CC(=O)Nc3cccnc3)C2=O)cc(OC)c1OC,2%,-1,123*,23%
CCOc1ccc(S(=O)(=O)NCCC(=O)NCC(c2cccs2)N2CCOCC2)cc1 (centres undefined),nt,nt,-1,2.2µM*
CN1[C@@H]2CC(OC(=O)[C@H](CO)c3ccccc3)C[C@@H]1[C@H]1O[C@H]12 (some centres undefined),1%,-2,nt,nt
CN(C)CCNC(=O)c1sc2nc(-c3ccccc3)cc(C(F)(F)F)c2c1N,nt,nt,-1,-3%
CNc1nnc(SCC(=O)c2cc(C)n(C3CC3)c2C)s1,nt,nt,0,13µM*
CCOC(=O)c1c(NC(=O)CC2Sc3ccc(C(F)(F)F)cc3NC2=O)sc(C)c1C (centres undefined),3%,0,1,-5%
CCOc1ccc(-c2c(C#N)c(N)nc3sc(C(=O)c4ccccc4)c(N)c23)cc1,-5%,-16,125*,-4%
CC(C)c1ccc(NC(=O)CN2C(=O)c3ccccc3S2(=O)=O)cc1,nt,nt,-1,10µM*
CCOc1ccc(CCNC(=O)c2cccc3c2C(=O)N(CCOC)C3)cc1OCC,nt,nt,55*,-2%
CC(C)C[C@H](NC(=O)CNC(=O)[C@H](C)NC(=O)[C@H](CC(C)C)NC(=O)[C@H](CCCNC(=N)N)NC(=O)[C@H](Cc1cnc[nH]1)NC(=O)[C@@H](NC(=O)[C@@H](N)C(C)C)[C@@H](C)O)C(=O)N[C@@H](CC(C)C)C(=O)N[C@@H](CO)C(=O)N[C@@H](CCCNC(=N)N)C(=O)N[C@@H](CO)C(=O)NCC(=O)NCC(=O)N[C@H](C(=O)N[C@H](C(=O)N[C@@H](CCCCN)C(=O)N[C@@H](CC(N)=O)C(=O)N[C@@H](CC(N)=O)C(=O)N[C@@H](Cc1ccccc1)C(=O)N[C@H](C(=O)N1CCC[C@H]1C(=O)N[C@H](C(=O)N[C@@H](CC(N)=O)C(=O)N[C@H](C(=O)NCC(=O)N[C@@H](CO)C(=O)N[C@@H](CCCCN)C(=O)N[C@@H](C)C(=O)N[C@@H](Cc1ccccc1)C(N)=O)C(C)C)[C@@H](C)O)C(C)C)C(C)C)C(C)C,6%,nt,nt,nt
CCN1C(=O)[C@@H]2Cc3c([nH]c4ccccc34)C(c3cc(OC)c(OC)c(OC)c3)N2C1=S (some centres undefined),nt,nt,94*,-41%
CCCCC/C=C\C/C=C\C/C=C\C=C\C(=O)CCCC(=O)O,10%,-1,nt,nt
COc1cc2c3nnc(-c4ccc(F)cc4)c-3cn(Cc3ccc(C)cc3)c2cc1OC,-1%,-7,349*,-12%
CCCN(C(=O)c1ccc(S(=O)(=O)N2CCCC2)cc1)C1CCS(=O)(=O)C1 (centres undefined),nt,nt,0,5µM*
O=C(O[C@@H]1Cc2c(O)cc(O)cc2OC1c1ccc(O)c(O)c1)c1cc(O)c(O)c(O)c1 (some centres undefined),3%,4,nt,nt
CCCCCCCC1=CC2=C(Cl)C(=O)C(C)(OC(C)=O)C(=O)C2=CO1 (centres undefined),2%,-7,nt,nt
CC(=O)c1cccc(NC(=O)C(=O)Nc2cccc3ccccc23)c1,-6%,8,-6,8.9µM*
Cc1cc(OCC(=O)NC(C)C)ccc1Cl,4%,-6,-3,4µM*
COc1cccc(Cn2nc3c4cc(F)ccc4n(Cc4ccc(F)cc4)cc-3c2=O)c1,nt,nt,0,-8%
Cn1sc(=O)n(Cc2ccccc2)c1=O,20%,nt,nt,nt
SMILES,aGal spleen mod,GLA inh pH 4.5,IL-2 act,a7 integrin act
CC(=O)c1ccc(NC(=S)Nc2cccc3ccccc23)cc1,nt,nt,-2,-29%
O=C(CN1C(=O)/C(=C/c2ccccc2)SC1=S)Nc1cccnc1,0%,-4,0,-2%
COc1ccc(Nc2ncnc3ccc(Br)cc23)cc1OC,nt,nt,0,4µM*
COCCNC(=S)Nc1ccc2nc(N3CCOCC3)cc(C)c2c1,nt,nt,-1,46%
CCOC(=O)C1=C(CC)Nc2ccccc2N=C1NC(=O)c1ccc(C)c(S(=O)(=O)N2CCOCC2)c1,nt,nt,-2,-22%
COc1ccc(/C=C2\SC(=S)N(CCCC(=O)N3CCN(C)CC3)C2=O)cc1OC,nt,nt,0,-5%
CC1(C)CC(=O)C=C(Nc2ccc(C(=O)O)c(O)c2)C1,nt,nt,-1,10µM*

# Assay outcomes: PubChem, National Center for Advancing Translational Sciences (NCATS)
